In the library only some 2.9% were active in any assay of this set; here they are far more common.
MEKK2 WT-MEK5 – raises or lowers MEK5 binding to wildtype human MEKK2 PB1 domain; bead flow cytometry, Alexa488-MEK5 binding to MEKK2 WT; actives lie on both sides; Q9Y2U5; hit rate 1.1% among 290,000; binding response (% of control), % at 10 µM; in the data active means binding response below about 67% or above about 130%; inconclusive means no clear call, values can overlap the other calls; inactive means in between
MEKK3 PB1 HTS – raises or lowers MEK5 binding to the human MEKK3 PB1 domain; binding response (% of control), % at 10 µM; hit rate 1.4% among 290,000; bead-based flow cytometry, Alexa488-MEK5 binding to MEKK3; actives lie on both sides; 0 = blocked by unlabeled MEK5, 100 = vehicle; Q99759;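 active means binding response more than 3 SD above or below the average of its plate-row segment, actives on both sides; inconclusive means wells at one plate position flagged as instrument error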;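 further: Alexa488 bead fluorescence after subtracting the streptavidin-only scavenger bead signal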
dFosB activator – mouse delta FosB homodimer activation; P13346; purified delta FosB, TAMRA-CDK5 oligo fluorescence polarization; percent of positive-control signal above neutral wells; activation, % at 25 µM; hit rate 0.99% among 340,000; AID 493131;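 active means mean activation above about 17%, with every replicate also reaching it, limit read from the data, passing the limit was not always enough; inconclusive means only one of the two conditions met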
Target sequence (P13346 whole entry, looked up): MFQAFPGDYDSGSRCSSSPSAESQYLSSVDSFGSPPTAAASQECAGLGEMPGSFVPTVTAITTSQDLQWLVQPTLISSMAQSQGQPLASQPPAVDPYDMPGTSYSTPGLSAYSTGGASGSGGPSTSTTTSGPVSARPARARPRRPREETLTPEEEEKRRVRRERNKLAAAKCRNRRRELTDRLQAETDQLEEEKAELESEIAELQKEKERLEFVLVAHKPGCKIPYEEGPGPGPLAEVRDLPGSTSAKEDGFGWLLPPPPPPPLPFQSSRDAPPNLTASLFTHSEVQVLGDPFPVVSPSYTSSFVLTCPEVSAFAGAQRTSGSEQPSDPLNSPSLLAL
MEKK2 mut-MEK5 – signal of MEK5 binding to mutant human MEKK2 PB1 domain | bead flow cytometry, Alexa488-MEK5 binding to MEKK2 mutant | hit rate 0.35% among 290,000 | percent response, % at 10 µM; in the data active means percent response above about 24%, passing the limit was not always enough
DNA FID counter – displaces DNA intercalator in HCV helicase counter-screen; inhibition, % at 7.9 µM; hit rate 0.17% among 290,000; DNA fluorescent intercalator displacement, fluorescence; in the data active means inhibition above about 37%;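 further: higher means more ethidium bromide displaced from hairpin DNA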
MEKK2wt confirm – raises or lowers MEK5 binding to wildtype human MEKK2, retest. bead flow cytometry, Alexa488-MEK5 binding to MEKK2 WT; actives lie on both sides. binding response (% of control), % at 10 µM. hit rate 2.4% among 5,900. shares compounds with MEKK3 PB1 HTS; in the data active means binding response below about 16% or above about 210%; inactive means in between
MEKK2mut confirm – signal of MEK5 binding to mutant human MEKK2, retest; shares compounds with MEKK3 PB1 HTS; bead flow cytometry, Alexa488-MEK5 binding to MEKK2 mutant; percent response, % at 10 µM; hit rate 2% among 5,900; AID 1893; in the data active means percent response mostly above about 71%, no sharp cut-off; inactive means mostly below about 38%;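 further: higher means compound restores mutant binding toward wildtype level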
MEKK3-MEK5 inh – confirmation of inhibitors of MEK5 binding to human MEKK3 | AID 1894 | hit rate 1.8% among 5,900 | binding response (% of control), % at 10 µM | shares compounds with MEKK3 PB1 HTS | bead flow cytometry, Alexa488-MEK5 binding to MEKK3; hits give low values;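 active means binding response below 72% of control, or above a set upper limit, though filed actives all read lower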
Large screens that a line does not name were inactive (follow-up assays come after a bar, where shown); [ ] = another dose, or the depositor's remark.

Cc1cc2cc(CNC(=O)c3cccc([N+](=O)[O-])c3)ccc2n1C	MEKK3 PB1 HTS 72.0[inhibitor] | MEKK2wt confirm inactive | MEKK2mut confirm inactive | MEKK3-MEK5 inh inactive
CNC[C@@H](CC1CCCCC1)NC[C@H](CC(C)C)NCCc1cccc(C(F)(F)F)c1	MEKK2 WT-MEK5 234, MEKK2 mut-MEK5 33 | MEKK2wt confirm inactive | MEKK2mut confirm inactive | MEKK3-MEK5 inh inactive
O=C(C[n+]1cc(-c2ccc(Cl)cc2)n2c1CCC2)Nc1nc(-c2ccc(F)cc2)cs1	MEKK2 WT-MEK5 177 | MEKK2wt confirm inactive | MEKK2mut confirm inactive | MEKK3-MEK5 inh inactive
CC(C)c1ccc(OCCCN2CCCC2)cc1	MEKK2 mut-MEK5 26 | MEKK2wt confirm inactive | MEKK2mut confirm inactive | MEKK3-MEK5 inh inactive
CC(=O)c1ccc(OCC(O)CN2CCN(CC(O)COc3ccc(C(C)=O)cc3)CC2)cc1 (stereo unspecified)	none
CC1(C)NC(=O)N(CC(O)Cn2nnc3ccccc32)C1=O (stereo unspecified)	MEKK3 PB1 HTS 80[inhibitor] | MEKK2wt confirm inactive | MEKK2mut confirm inactive | MEKK3-MEK5 inh inactive
COc1ccc(/C=N/NC(=O)Cc2n[nH]c(=O)[nH]c2=O)cc1	none
Cn1c(N)c(C(=O)COC(=O)CC(NC(=O)c2ccccc2Cl)c2ccccc2)c(=O)n(C)c1=O (stereo unspecified)	none
CN(CCOC(=O)/C=C/c1ccco1)Cc1ccccc1	none
CCOC(=O)c1c(NC(=O)c2ccccc2N(C)S(=O)(=O)c2ccccc2)sc2c1CCCC2	none
COc1ccc(NC(=O)CN2CCN(C(C)=O)CC2)cc1S(=O)(=O)N1CCOCC1	none (no result: MEKK2 WT-MEK5, MEKK3 PB1 HTS, MEKK2 mut-MEK5, DNA FID counter)
O=C(NNC(=O)c1cccs1)c1ccc(Cl)c(Cl)c1	MEKK3 PB1 HTS 149 | MEKK2wt confirm inactive | MEKK2mut confirm inactive | MEKK3-MEK5 inh inactive
CC(C)C[C@@H](C(=O)NCc1ccco1)N1C(=O)N2CCc3c([nH]c4ccccc34)[C@@]2(C)C1=O	none
CCOC(=O)c1cc(C#N)c(C)nc1N(CC)CC	none
c1cncc(CSc2nnc3ccc(-c4cccs4)nn23)c1	none
CC[C@@H](C)C(N)c1cn([C@@H](CCC(=O)O)C(=O)N2CCNCC2)nn1 (stereo partly specified)	none
CCC(=O)N1CCc2cc(S(=O)(=O)CCC(=O)N(C)c3ccc(OC)cc3)ccc21	none
CC(C)(C)c1cc(C(=O)NC2CC2)n(Cc2ccc(F)cc2)n1	MEKK3 PB1 HTS 131 | MEKK2wt confirm inactive | MEKK2mut confirm inactive | MEKK3-MEK5 inh inactive
O=C(CSCC(=O)NC1CCCC1)Nc1ccccc1	MEKK3 PB1 HTS 128.0 | MEKK2wt confirm inactive | MEKK2mut confirm inactive | MEKK3-MEK5 inh inactive
O=C(/C=C/c1ccc(Br)o1)NC(c1ccccc1)c1ccccc1	MEKK3 PB1 HTS 140 | MEKK2wt confirm inactive | MEKK2mut confirm inactive | MEKK3-MEK5 inh inactive
O=C(/C(=N\Nc1ccccc1)Sc1nnnn1-c1ccccc1)c1ccccc1	MEKK3 PB1 HTS 138 | MEKK2wt confirm inactive | MEKK2mut confirm inactive | MEKK3-MEK5 inh inactive
CCCN(CC(=O)Nc1ccc(C(N)=O)cc1)CC(=O)Nc1ccc(Cl)cc1Cl	MEKK3 PB1 HTS 134.0 | MEKK2wt confirm inactive | MEKK2mut confirm inactive | MEKK3-MEK5 inh inactive
O=C(NCC(c1ccco1)N1CCOCC1)C1CCCCC1 (stereo unspecified)	none (no result: MEKK2 WT-MEK5, MEKK3 PB1 HTS, MEKK2 mut-MEK5, DNA FID counter)
COc1ccc(CCNC(=O)Cn2cnc3c(cnn3-c3ccccc3Cl)c2=O)cc1OC	none
O=C1c2ccccc2C(=O)C12OC2c1cccc2ccccc12 (stereo unspecified)	MEKK3 PB1 HTS 157 | MEKK2wt confirm inactive | MEKK2mut confirm inactive | MEKK3-MEK5 inh inactive
Cc1ccccc1C(=O)Nc1nnc(SC(C)C)s1	none
CC1CCCCC1NC(=O)c1cccc(NC2=NC3CS(=O)(=O)CC3S2)c1 (stereo unspecified)	none
Cc1ccccc1C(=O)c1cccn1CC(=O)NCc1ccc(Cl)cc1	none
CC(C)N(Cc1cc2ccccc2[nH]c1=O)C(=O)c1ccco1	none
CC(=O)c1cc(-c2ccccc2)n(CCC(=O)NC(C)(C)C)c1C	MEKK2 WT-MEK5 36[inhibitor], MEKK3 PB1 HTS 25[inhibitor] | MEKK2wt confirm inactive | MEKK2mut confirm inactive | MEKK3-MEK5 inh inactive
O=C(NC(c1ccccc1)c1ccccc1)c1ccc(Br)o1	none
CC(CN1CCOCC1)C(=O)O (stereo unspecified)	MEKK3 PB1 HTS 126.0 | MEKK2wt confirm inactive | MEKK2mut confirm inactive | MEKK3-MEK5 inh inactive
CC(C)(C)C(=O)Cn1nc(Cl)nc1Cl	MEKK3 PB1 HTS 132.0 | MEKK2wt confirm inactive | MEKK2mut confirm inactive | MEKK3-MEK5 inh inactive
CC(C)(C)OC(=O)N(CCc1ccccc1)Cc1cccc(OCc2cccc(NC(=O)c3ccccc3)c2)c1	none (no result: MEKK2 WT-MEK5, MEKK3 PB1 HTS, MEKK2 mut-MEK5, DNA FID counter)
CN1CCN(CCCNC(=O)c2ccc(/C=C3\Sc4ccccc4N(Cc4ccc(F)cc4)C3=O)cc2)CC1	MEKK2 WT-MEK5 163 | MEKK2wt confirm inactive | MEKK2mut confirm inactive | MEKK3-MEK5 inh inactive
Cn1c(CS(=O)Cc2c(Cl)cccc2Cl)nnc1SCc1ccc(Cl)cc1 (stereo unspecified)	MEKK3 PB1 HTS 34.0[inhibitor] | MEKK2wt confirm inactive | MEKK2mut confirm inactive | MEKK3-MEK5 inh inactive
CC1CN(S(=O)(=O)c2cccc(C(=O)OCC(=O)N3CCCCCC3)c2)CC(C)O1 (stereo unspecified)	none (no result: MEKK2 WT-MEK5, MEKK3 PB1 HTS, MEKK2 mut-MEK5, DNA FID counter)
CCN1C(=O)c2cccc3c(S(=O)(=O)NCCCN4CCOCC4)ccc1c23	MEKK3 PB1 HTS 125 | MEKK2wt confirm inactive | MEKK2mut confirm inactive | MEKK3-MEK5 inh inactive
CC1=CS(=O)(=O)CC1Sc1ncn[nH]1 (stereo unspecified)	MEKK3 PB1 HTS 64[inhibitor] | MEKK2wt confirm inactive | MEKK2mut confirm inactive | MEKK3-MEK5 inh inactive
Cc1cc(C)n2nc(-c3ccsc3-n3c(C)ccc3C)cc2n1	MEKK2 WT-MEK5 9.0[inhibitor] | MEKK2wt confirm inactive | MEKK2mut confirm inactive | MEKK3-MEK5 inh inactive
CC(=O)c1cccc(N(C(=O)Cn2nnc3ccccc32)C(C(=O)NCC2CCCO2)c2ccc(N3CCOCC3)cc2)c1 (stereo unspecified)	none
CCN(CC)CCN(C(=O)c1ccc(S(=O)(=O)N2CCCC2)cc1)c1nc2cc(C)cc(C)c2s1	MEKK2 WT-MEK5 142 | MEKK2wt confirm inactive | MEKK2mut confirm inactive | MEKK3-MEK5 inh inactive
CC[C@H](C)NC(=O)CCCCCn1c(=S)[nH]c2c([nH]c3ccc(OC)cc32)c1=O	MEKK3 PB1 HTS 138 | MEKK2wt confirm inactive | MEKK2mut confirm inactive | MEKK3-MEK5 inh inactive

Assay outcomes deposited in PubChem by several laboratories.
